This experiment concerns the target Huntingtin (Homo sapiens) (UniProt P42858). Description: qHTS Assay Multiplex Screening to Identify Dual Action Probes in a Cell Model of Huntington: Cytoprotection (Protease release). [Related pubchem assays: 1482, 1471, 1688 ]. The class given is functional.

Consider one compound from ChEMBL document CHEMBL1201862, “PubChem BioAssay data set” (2004).

Only a part of the results of these assays is listed, not drawn at random.

Chain of Huntingtin (Homo sapiens) (P42858 whole entry): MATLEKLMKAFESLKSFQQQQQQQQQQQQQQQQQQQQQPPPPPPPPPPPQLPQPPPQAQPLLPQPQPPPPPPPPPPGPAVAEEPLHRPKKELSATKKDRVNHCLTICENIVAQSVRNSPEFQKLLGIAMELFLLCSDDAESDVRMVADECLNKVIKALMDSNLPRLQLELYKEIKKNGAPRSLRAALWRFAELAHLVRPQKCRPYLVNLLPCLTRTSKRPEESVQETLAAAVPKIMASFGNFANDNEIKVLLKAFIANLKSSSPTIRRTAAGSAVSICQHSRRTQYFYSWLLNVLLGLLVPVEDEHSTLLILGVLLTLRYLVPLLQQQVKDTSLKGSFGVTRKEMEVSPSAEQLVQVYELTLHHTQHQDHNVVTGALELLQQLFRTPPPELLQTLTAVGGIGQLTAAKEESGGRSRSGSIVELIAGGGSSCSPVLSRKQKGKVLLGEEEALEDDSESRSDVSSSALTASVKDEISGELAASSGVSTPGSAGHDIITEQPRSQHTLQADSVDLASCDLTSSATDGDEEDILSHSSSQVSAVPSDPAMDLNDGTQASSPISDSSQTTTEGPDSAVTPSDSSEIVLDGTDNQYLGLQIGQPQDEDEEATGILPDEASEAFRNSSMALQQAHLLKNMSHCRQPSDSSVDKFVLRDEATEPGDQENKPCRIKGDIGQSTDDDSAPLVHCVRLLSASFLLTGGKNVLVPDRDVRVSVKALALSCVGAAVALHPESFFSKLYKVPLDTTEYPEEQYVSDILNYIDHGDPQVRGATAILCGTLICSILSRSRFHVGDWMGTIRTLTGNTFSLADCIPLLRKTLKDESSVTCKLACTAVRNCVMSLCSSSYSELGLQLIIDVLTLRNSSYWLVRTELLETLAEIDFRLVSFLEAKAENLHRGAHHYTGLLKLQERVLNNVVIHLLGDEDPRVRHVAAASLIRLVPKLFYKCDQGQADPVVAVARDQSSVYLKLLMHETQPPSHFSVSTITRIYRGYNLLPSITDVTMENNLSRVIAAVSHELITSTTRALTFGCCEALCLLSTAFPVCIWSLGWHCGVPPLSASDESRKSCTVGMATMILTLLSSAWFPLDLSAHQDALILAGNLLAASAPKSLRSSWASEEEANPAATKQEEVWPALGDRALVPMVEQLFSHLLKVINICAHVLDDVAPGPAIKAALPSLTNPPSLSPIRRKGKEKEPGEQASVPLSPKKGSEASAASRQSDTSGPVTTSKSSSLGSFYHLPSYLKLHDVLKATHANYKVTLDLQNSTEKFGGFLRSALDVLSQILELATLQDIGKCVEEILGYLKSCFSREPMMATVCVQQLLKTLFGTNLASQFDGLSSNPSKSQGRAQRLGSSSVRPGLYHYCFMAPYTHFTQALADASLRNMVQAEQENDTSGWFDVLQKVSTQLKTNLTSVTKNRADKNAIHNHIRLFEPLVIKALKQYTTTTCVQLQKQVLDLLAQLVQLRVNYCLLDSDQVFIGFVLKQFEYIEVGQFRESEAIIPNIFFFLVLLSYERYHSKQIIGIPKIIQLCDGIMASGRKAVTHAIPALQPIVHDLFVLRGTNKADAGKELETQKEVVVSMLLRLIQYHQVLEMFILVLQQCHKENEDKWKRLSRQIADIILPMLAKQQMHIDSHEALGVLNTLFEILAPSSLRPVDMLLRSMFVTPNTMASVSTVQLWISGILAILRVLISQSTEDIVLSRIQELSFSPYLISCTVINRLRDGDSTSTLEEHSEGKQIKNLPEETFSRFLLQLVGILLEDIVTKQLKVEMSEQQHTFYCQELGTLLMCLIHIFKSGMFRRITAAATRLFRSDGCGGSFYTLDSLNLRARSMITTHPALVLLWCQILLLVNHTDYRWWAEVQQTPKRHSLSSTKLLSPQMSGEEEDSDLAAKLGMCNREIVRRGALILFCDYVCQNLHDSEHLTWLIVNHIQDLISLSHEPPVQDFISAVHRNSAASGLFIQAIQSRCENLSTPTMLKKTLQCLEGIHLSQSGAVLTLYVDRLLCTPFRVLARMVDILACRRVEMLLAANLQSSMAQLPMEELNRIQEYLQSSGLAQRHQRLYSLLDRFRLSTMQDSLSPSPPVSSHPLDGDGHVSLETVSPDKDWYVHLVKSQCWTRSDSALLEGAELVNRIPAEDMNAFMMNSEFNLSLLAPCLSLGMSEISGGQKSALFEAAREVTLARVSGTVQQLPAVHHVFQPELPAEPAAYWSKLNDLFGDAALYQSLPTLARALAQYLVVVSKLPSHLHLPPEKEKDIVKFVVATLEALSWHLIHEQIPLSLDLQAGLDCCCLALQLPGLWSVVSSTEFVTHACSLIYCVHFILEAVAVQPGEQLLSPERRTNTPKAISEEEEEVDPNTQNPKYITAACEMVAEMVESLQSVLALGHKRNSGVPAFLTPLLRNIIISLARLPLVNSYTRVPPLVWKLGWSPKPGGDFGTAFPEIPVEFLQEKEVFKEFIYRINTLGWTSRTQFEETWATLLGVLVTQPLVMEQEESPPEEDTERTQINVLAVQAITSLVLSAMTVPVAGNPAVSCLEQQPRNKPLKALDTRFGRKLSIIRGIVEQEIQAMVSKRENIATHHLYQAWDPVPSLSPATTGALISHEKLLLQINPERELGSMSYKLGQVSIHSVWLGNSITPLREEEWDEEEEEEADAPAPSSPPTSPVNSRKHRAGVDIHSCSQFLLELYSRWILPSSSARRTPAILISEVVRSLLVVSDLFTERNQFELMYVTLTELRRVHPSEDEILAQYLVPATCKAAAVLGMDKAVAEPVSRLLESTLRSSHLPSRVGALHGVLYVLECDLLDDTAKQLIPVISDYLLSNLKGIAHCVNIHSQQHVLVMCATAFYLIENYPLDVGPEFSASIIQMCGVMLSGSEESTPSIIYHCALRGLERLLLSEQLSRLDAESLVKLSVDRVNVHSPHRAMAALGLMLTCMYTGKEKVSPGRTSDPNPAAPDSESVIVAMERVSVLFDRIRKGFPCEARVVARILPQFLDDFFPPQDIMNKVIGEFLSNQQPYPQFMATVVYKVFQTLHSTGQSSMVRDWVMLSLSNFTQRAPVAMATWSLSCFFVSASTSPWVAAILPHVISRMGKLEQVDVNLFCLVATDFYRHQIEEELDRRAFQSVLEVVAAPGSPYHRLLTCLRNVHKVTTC

`COC[C@@H]([C@H](O)[C@H](O)C(=O)NCC[C@H](C)c1nc(/C=C/C[C@@H]2O[C@]3(C[C@@H](O)[C@@H]2C)O[C@H]([C@H](C[C@H](O)[C@H](C)[C@H](O)[C@H](C)/C=C(C)/C(C)=C/C=C/C(C)=C\C#N)OC)[C@H](OP(=O)(O)O)C3(C)C)co1)N(C)C`: the Potency is 1120 nM (active).
